Drawing on PubChem BioAssay AID651820 (National Center for Advancing Translational Sciences (NCATS), 2012), this text covers Potency and activity change, negative = inhibition for 59 molecules.

Where “and” joins values, the source holds several entries; their conditions need not be identical. Equal values may be shown once. The campaign covered roughly 340,000 compounds. About 12,000 (3.5%) were called active. Where a call stands in place of a potency, no number is given. Another 18% or so got no clear call; they are omitted. Calls come from the whole dose curve; as a rule, active = well fitted inhibition curve with a large enough effect; inconclusive = small, poorly fitted or top-dose-only effect, or another doubt; inactive = no such curve, though single readings can be large or run the other way. The full list was thinned out, with actives kept by preference. Some structures have more than one record in an assay (separate samples or runs), and their calls can disagree.

The assay is described as follows: qHTS Assay for Inhibitors of Hepatitis C Virus (HCV). Particulars: Huh7.5.1 HCVcc-Cre infection, luciferase reporter, 44 h; series mostly up to 41.8 µM. The text has this:
Hepatitis C virus (HCV) infects about 200 million people in the world. Many infected people progress to chronic liver disease including cirrhosis with a risk of developing liver cancer. To date, there is no effective vaccine for hepatitis C. Current therapy based on interferon is only effective in about half of the patients and is associated with significant adverse effects. The fraction of people with HCV who can complete a successful treatment is estimated to be no more than 10 percent. Recent development of direct-acting antivirals against HCV, such as protease and polymerase inhibitors, is promising but still requires combination with peginterferon and ribavirin for maximal efficacy. In addition, these agents are associated with high rate of resistance and many have significant side effects. Due to the lack of a culture system for infectious HCV, the search for new HCV drugs has been greatly hampered. […] High-throughput screening (HTS) with an infectious HCV system would cover the complete spectrum of potentially druggable targets in all stages of HCV lifecycle, and would have more biological relevance than other cell-based assays. Moreover, targeting several key processes in the viral life cycle may not only increase antiviral efficacy; more importantly, it may also reduce the capacity of the virus to develop resistance to the compound. The goal of this project is to identify novel HCV inhibitors as new therapies for hepatitis C, using a highly sensitive and specific assay platform which is based on a HCV infectious cell culture system established in the laboratory and adapted for high-throughput HCV drug screen. NIH Chemical Genomics Center [NCGC] NIH Molecular Libraries Probe Centers Network [MLPCN] MLPCN Grant: MH095511 Assay Submitter (PI): Jake Liang, NIDDK
The assay will start with plating 1,000 cells/well in 3 µL volume and culture for 4 h. Then 23 nL of compounds from the library collection will be added to each well, followed by adding 2.5 µL of HCVcc-Cre virus (~ 0.5 moi) and further cultured for 44 h before the luciferase assay. A volume of 4.5 µL luciferase substrates will be added to each well and the plates will be incubated at room temperature for 15 min. and then read for 15 sec. for the luciferase activity
On the technique in general: Quantitative high-throughput screening tests each substance at several concentrations.
`COc1ccccc1CNC(=O)CSc1nc(=O)n(Cc2ccncc2)c2c1CCC2`: the Potency entry is “inactive”.

In the case of `CCc1ccc(CNC(=O)C2CCN(c3nnc(C)c4c(C)n(-c5ccc(C)cc5)nc34)CC2)cc1`, the Potency was 8.91 µM (active).

For `Cc1cccc(NC(=O)Nc2cccc(Oc3c(F)c(F)c(F)c(F)c3F)c2)c1`, the Potency was 11.2 µM (active).

Consider `CN(CCc1ccccc1)C(=O)c1cccc(NC(=O)Cc2cccc(NC(=O)C3CCCN(C(=O)C4CCC4)C3)c2)c1` (centres undefined), for which the Potency is 10 µM (active).

As to `Cn1cccc1C(=O)OCC(=O)c1ccc(Br)s1`, the Potency entry was “inactive”.

As for `CCOC(=O)CNC(=O)N1c2ccccc2Sc2ccccc21`, the Potency result was “inactive”.

On to `O=[N+]([O-])c1cc2ccccc2nc1-c1ccccc1`, for which the Potency entry is “inactive”.

For `CCC(=O)Nc1ccc(C(=O)N2CCN(C(=O)c3ccco3)CC2)cc1`, the Potency result is “inactive”.

On to `CC(=O)c1cc(CN2CCC(n3nccc3NC(=O)c3ccccc3Cl)CC2)cs1`, for which the Potency entry is “inactive”.

Take `CC(C)Cc1nnc(N)s1`: the Potency result was “inactive”.

Take `O=C(COC(=O)/C=C/c1cccc(Cl)c1)NCc1cccs1`: the Potency entry is “inactive”.

Consider `OC(COc1ccccc1)Cn1cc(Br)cn1` (centres undefined), for which the Potency entry is “inactive”.

For `COc1cc(OC)c(C(=O)NNC(=O)c2ccccc2-n2cccc2)cc1OC`, the Potency result is “inactive”.

For the molecule `CCCOC(=O)c1[nH]c2c(c1C)C(=O)CC(c1cc(OC)c(OC)c(OC)c1)C2` (centres undefined), the Potency is 4.47 µM (active).

`CCNC(=O)CSc1nc(-c2ccccc2)cs1`: the Potency entry is “inactive”.

On to `COc1ccc(CCN2C(=O)C(C)=C(C)C2=O)cc1OC`, for which the Potency entry is “inactive”.

For `CSc1nc(-c2ccccc2)nc(C(Cl)Cl)n1`, the Potency was 3.98 µM (active).

Turning to `Cc1cc(NC(=O)COC(=O)/C=C/c2ccc(C)o2)no1`, the Potency entry is “inactive”.

On to `O=C(NCc1ccccc1)c1cccc(NC(=O)C2CCCCC2)c1`, for which the activity change, negative = inhibition is -17.2% [at 8.37 µM] (inactive).

In the case of `CCC(=O)Nc1ccc(C(=O)CSc2nnc(CNc3ccc(Cl)cc3)o2)cc1OC`, the Potency is 5.01 µM (active).

Turning to `O=c1oc2ccccc2c(=O)c2ccccc12`, the Potency result is “inactive”.

`COCCCn1c(SCc2cccc(OC)c2)nc2cc(OC)c(OC)cc2c1=N`: the Potency was 7.08 µM (active).

Consider `Cn1c(=O)[nH]c(=O)c2c1nc(N1CCN(CCO)CC1)n2CCSc1nc2ccccc2s1`, for which the Potency entry was “inactive”.

`CCCCN(CC)CCCNC(=O)CS(=O)(=O)Cc1nc(-c2cccc(OC)c2)oc1C`: the Potency result was “inactive and 20 µM (active)”.

In the case of `CCC(=O)c1cn(CCOc2ccccc2OC)c2ccccc12`, the Potency is 8.91 µM (active).

For the molecule `COc1cccc(CNC(=O)COC(=O)CN2C(=O)NC3(CCCCC3C)C2=O)c1` (centres undefined), the Potency entry was “inactive”.

`COc1ccccc1NC1=NC2(CCCC2)N=C(N)N1`: the Potency result is “inactive”.

Regarding `CN(C)C(=O)CCc1ccc2c3c([nH]c2c1)[C@]1(C)[C@@H](C(=O)N2CCOCC2)C[C@H](CC(=O)NCCc2ccccn2)C(=O)N1CC3`, the Potency result was “inactive”.

As to `CCN(C(=O)CSc1nnc(-c2ccc(OC(F)F)cc2)n1N)C1CCS(=O)(=O)C1` (centres undefined), the Potency entry is “inactive”.

For `Cc1cc(/C=N/NC(=O)c2cccnc2)c(C)n1CC(C)C`, the Potency result is “inactive”.

With `CCOc1cccc(C(=O)Nc2nnc(-c3cccs3)s2)c1`, the Potency entry is “inactive”.

Regarding `O=C(Nc1nc2ccc([N+](=O)[O-])cc2s1)c1ccncc1`, the Potency result was “inactive”.

Turning to `Cc1ccc2c(c1)C1CN(C)CCC1N2C(=O)c1ccccc1NS(=O)(=O)c1ccc(F)cc1C` (centres undefined), the Potency entry is “inactive”.

On to `CCOc1cc2[nH]c(=S)n(Cc3ccc(C(=O)NCCOC)cc3)c(=O)c2cc1OCC`, for which the Potency result is “inactive”.

Take `O=C(COC(=O)C1(c2ccc(F)cc2)CCCC1)N1CCNC1=O`: the Potency result was “inactive”.

Regarding `CC(C)(CCl)C(=O)Nc1ccc(Sc2ccc(F)cc2)cc1`, the Potency result is “inactive”.

For `O=C(Cc1ccc([N+](=O)[O-])cc1)NCCc1ccc2c(c1)OCO2`, the Potency entry is “inactive”.

With `CN(CC(=O)Nc1ccc(OC(F)(F)F)cc1)C(=O)C1CCC1`, the Potency entry was “inactive”.

As to `CC1CCN(c2ccc([N+](=O)[O-])c(SCCO)c2)CC1`, the Potency is 10 µM (active).

Regarding `O=C(N/N=C/c1ccccn1)c1cccnc1`, the Potency entry was “inactive”.

As to `Cc1ccc(NC(=O)c2csc3c2CCCC3)cc1`, the Potency entry is “inactive”.

Regarding `COc1ccc(C(=O)Nc2cccc(/C=C(/CCC(=O)O)c3nc4ccccc4s3)c2)cc1`, the Potency result was “inactive”.

In the case of `Cc1ccc(-c2nn(-c3ccc(F)cc3)cc2C(=O)NCC(c2cccs2)N2CCOCC2)cc1` (centres undefined), the Potency result is “inactive”.

Take `N#Cc1ccc(C(=O)OCC(=O)NC(=O)NC2CCCCC2)cc1`: the Potency result was “inactive”.

In the case of `COc1ccc(CNC(=O)C2(CC3CC(c4ccccc4)=NO3)CCN(C(=O)c3cccc(O)c3)CC2)cc1` (centres undefined), the activity change, negative = inhibition was -11.6% [at 8.37 µM] (inactive).

On to `COc1ccc(CS(=O)/C(Cl)=C(/Cl)C(=O)Nc2ccc(OC)nc2)cc1` (centres undefined), for which the Potency is 4.47 µM (active).

In the case of `O=C(CN1C(=O)NC2(CCCC2)C1=O)Nc1cc(C(F)(F)F)ccc1N1CCOCC1`, the Potency result is “inactive”.

Consider `CN(CC(=O)Nc1cccc(F)c1)CC(=O)Nc1cccc([N+](=O)[O-])c1`, for which the Potency result was “inactive”.

Regarding `S=c1ccc2ccccc2[nH]1`, the Potency entry is “inactive”.

Take `COc1ccc(NS(=O)(=O)c2ccc(C)c(C(=O)NCC(c3cccs3)N3CCOCC3)c2)cc1` (centres undefined): the Potency result is “inactive”.

In the case of `CCC(C)(C)n1nnnc1C(c1ccccc1OC)N1CCSCC1` (centres undefined), the Potency entry was “inactive”.

As for `C/C(=N\Nc1ccccc1)c1cccs1`, the Potency result was “inactive”.

For `CC(C)(C)OC(=O)CNC(=O)c1[nH]cnc1C(=O)N[C@@H](CCCCN)C(=O)OC(C)(C)C`, the Potency entry is “inactive”.

As for `COc1ccc(N2CCN(S(=O)(=O)c3ccc4c(c3)NC(=O)C(C)C(=O)N4)CC2)cc1` (centres undefined), the Potency entry was “inactive”.

In the case of `CCCn1cc(SCC(N)=O)c2ccccc21`, the Potency entry is “inactive”.

On to `CN(C(=O)COC(=O)Cc1ccccc1[N+](=O)[O-])C1CCS(=O)(=O)C1` (centres undefined), for which the Potency result is “inactive”.

Consider `O=C(COc1ccccc1Cl)N1N=C(c2cccs2)CC1c1ccco1` (centres undefined), for which the Potency entry was “inactive”.

Consider `Cc1ccc(-c2csc(NC(=O)C3=COCCO3)n2)cc1C`, for which the Potency was 7.94 µM (active).

Consider `O=C(O)Cc1sc(-c2ccccc2)nc1-c1cccs1`, for which the Potency result was “inactive”.
